Targets with a hit are over-represented here; the source holds about 8,800 in all. About 0.5% of all pairs of compound and target were hits.
How the values were obtained:
Assay in all cases: log2 fold change, soluble protein after heating vs DMSO (PISA); higher = thermal stabilisation; K562 lysate, 10 uM; active = over 0.2 and 3.5 SD of the protein, either way, in both replicates (recomputed)
[1] = compound: C=CC(=O)N1CCC[C@@H](n2nc(-c3ccc(Oc4ccccc4)cc3)c3c(N)ncnc32)C1 [ibrutinib]
In short: (§1)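 A 30 min treatment with 10 μM compound was applied to crude K562 extract at 1 mg/mL protein in PBS pH 7.4 with 1 mM MgCl2. Heating for 3 min spanned 48°C-58°C, after which aliquots were pooled, adjusted to 0.5% NP-40 at 4°C and spun at 21,000xg for 90 min. TMTpro 16plex LC-MS/MS of the supernatant, with channel sums equalised, gave values recorded as log-two fold change in thermal stability against solvent controls, from duplicates.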

[2] = compound: CC(=O)c1cnc2ccc(-c3cc(Cl)c(O)c(Cl)c3)nc2c1N[C@H]1CC[C@H](CN(C)C)CC1
In short: as §1

[3] = compound: CC(C)(C)Cn1c(N)nc2ccc(-c3[nH]c(C(C)(C)C)nc3-c3ccc(F)cc3)nc21 [ralimetinib]
In short: as §1

[4] = compound: CC(C)(O)CC(=O)NCCn1ccc2ncnc(Nc3ccc(Oc4cccc(C(F)(F)F)c4)c(Cl)c3)c21
In short: as §1

[5] = compound: CC(C)C1=C2N=C(C=C(N2N=C1)NCC3=CC=CC=C3)NCCCCCCN
In short: as §1

[6] = compound: CC1=C(C(CC(=O)N1)C2=CC=C(C=C2)C(F)(F)F)C(=O)NC3=C(C=C4C(=C3)C=NN4)F
In short: as §1

[7] = compound: CC1=C(C2=C(C=C1)C(=O)C3=CC=CC=C3N2CCCN)C
In short: as §1

[8] = compound: CC1=C(C=C(C=C1)NC(=O)C2=CC(=CC=C2)C(C)(C)C#N)NC3=CC4=C(C=C3)N=CN(C4=O)C
In short: as §1

[9] = compound: CC1=C(C=C(C=C1)NC(=O)C2=CC(=CC=C2)N(C)C)NC(=O)C3=CC=C(C=C3)O
In short: as §1

[10] = compound: CC1=CC=C(C=C1)SC2=C3C=C(SC3=CN=C2)C(=O)N
In short: as §1

Measured: log2 fold change

ADK (UniProt P55263)
inactive: [1] -0.028 | [2] 0.107 | [3] 0.313 | [4] -0.027 | [5] -0.05 | [6] -0.073 | [7] -0.059 | [8] -0.007 | [9] -0.008 | [10] -0.005

ASPH (UniProt Q12797)
inactive: [1] 0.015 | [2] -0.004 | [3] -0.006 | [4] -0.001 | [5] -0.028 | [6] 0.052 | [7] 0.076 | [8] -0.025 | [9] 0.025 | [10] 0

AKAP8 (UniProt O43823)
inactive: [1] 0 | [2] -0.019 | [3] -0.039 | [4] -0.084 | [5] -0.009 | [6] 0.076 | [7] -0.056 | [8] -0.158 | [9] 0.016 | [10] -0.03

ACADM isoform 2 (UniProt P11310)
inactive: [1] 0.151 | [2] 0.026 | [3] -0.015 | [4] -0.047 | [6] -0.041 | [7] -0.004 | [8] -0.055 | [9] -0.019 | [10] 0.046
active: [5] 0.396

ACSL4 (UniProt O60488)
inactive: [1] 0.035 | [2] -0.012 | [3] 0.051 | [4] -0.022 | [5] -0.015 | [6] 0.027 | [7] -0.079 | [8] -0.044 | [9] 0.052 | [10] 0.021

AIMP1 isoform 2 (UniProt Q12904)
Chain of UniProt Q12904 (Q12904 whole entry, looked up): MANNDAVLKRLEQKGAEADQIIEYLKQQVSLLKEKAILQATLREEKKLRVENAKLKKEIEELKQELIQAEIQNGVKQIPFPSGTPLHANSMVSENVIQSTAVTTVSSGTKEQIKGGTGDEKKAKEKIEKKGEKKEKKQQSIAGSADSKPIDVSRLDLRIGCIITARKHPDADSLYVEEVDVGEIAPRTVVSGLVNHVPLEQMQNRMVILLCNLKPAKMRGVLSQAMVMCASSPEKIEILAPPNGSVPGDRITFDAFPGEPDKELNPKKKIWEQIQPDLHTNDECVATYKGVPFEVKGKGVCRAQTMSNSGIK
inactive: [1] 0.009 | [2] 0.012 | [3] 0.026 | [4] 0.018 | [5] 0.022 | [6] -0.026 | [7] 0.005 | [8] -0.014 | [9] -0.006 | [10] 0.006

AGO4 (UniProt Q9HCK5)
inactive: [1] 0.034 | [2] -0.035 | [3] 0.022 | [4] -0.011 | [5] -0.049 | [6] 0.025 | [7] 0.05 | [8] 0 | [9] -0.013 | [10] -0.024

ASB6 (UniProt Q9NWX5)
inactive: [1] -0.04 | [2] -0.087 | [3] 0.027 | [4] -0.013 | [5] 0.001 | [6] -0.13 | [7] -0.007 | [8] 0.055 | [9] -0.052 | [10] 0.01

AP5B1 (UniProt Q2VPB7)
Chain of UniProt Q2VPB7 (Q2VPB7 whole entry, looked up): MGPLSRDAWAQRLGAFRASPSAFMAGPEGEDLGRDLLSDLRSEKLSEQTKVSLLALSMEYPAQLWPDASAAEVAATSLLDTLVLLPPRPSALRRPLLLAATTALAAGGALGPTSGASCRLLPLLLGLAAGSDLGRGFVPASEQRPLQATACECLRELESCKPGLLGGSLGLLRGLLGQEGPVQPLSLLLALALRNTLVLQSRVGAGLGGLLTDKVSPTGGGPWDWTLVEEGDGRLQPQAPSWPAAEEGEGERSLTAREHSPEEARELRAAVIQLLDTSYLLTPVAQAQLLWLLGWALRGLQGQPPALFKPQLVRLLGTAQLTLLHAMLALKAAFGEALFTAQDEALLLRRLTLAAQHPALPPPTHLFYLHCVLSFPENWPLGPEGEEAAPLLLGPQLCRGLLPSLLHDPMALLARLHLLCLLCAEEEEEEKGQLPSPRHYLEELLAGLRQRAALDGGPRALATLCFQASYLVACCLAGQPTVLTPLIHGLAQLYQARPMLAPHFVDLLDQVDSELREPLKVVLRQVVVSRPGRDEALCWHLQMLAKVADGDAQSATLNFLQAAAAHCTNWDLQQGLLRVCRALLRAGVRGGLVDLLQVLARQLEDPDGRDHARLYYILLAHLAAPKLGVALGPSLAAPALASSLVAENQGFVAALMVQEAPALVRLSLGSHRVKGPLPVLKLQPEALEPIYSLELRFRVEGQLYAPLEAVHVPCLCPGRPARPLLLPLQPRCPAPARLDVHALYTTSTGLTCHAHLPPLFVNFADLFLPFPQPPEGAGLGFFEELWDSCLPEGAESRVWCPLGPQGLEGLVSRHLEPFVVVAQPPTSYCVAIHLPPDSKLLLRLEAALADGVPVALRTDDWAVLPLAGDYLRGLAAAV
inactive: [1] 0.112 | [2] -0.037 | [3] -0.04 | [4] -0.072 | [5] 0.011 | [6] 0.021 | [7] -0.067 | [8] -0.08 | [9] 0.036 | [10] -0.006

ALDH1L2 (UniProt Q3SY69)
Chain of UniProt Q3SY69 (Q3SY69 whole entry, looked up): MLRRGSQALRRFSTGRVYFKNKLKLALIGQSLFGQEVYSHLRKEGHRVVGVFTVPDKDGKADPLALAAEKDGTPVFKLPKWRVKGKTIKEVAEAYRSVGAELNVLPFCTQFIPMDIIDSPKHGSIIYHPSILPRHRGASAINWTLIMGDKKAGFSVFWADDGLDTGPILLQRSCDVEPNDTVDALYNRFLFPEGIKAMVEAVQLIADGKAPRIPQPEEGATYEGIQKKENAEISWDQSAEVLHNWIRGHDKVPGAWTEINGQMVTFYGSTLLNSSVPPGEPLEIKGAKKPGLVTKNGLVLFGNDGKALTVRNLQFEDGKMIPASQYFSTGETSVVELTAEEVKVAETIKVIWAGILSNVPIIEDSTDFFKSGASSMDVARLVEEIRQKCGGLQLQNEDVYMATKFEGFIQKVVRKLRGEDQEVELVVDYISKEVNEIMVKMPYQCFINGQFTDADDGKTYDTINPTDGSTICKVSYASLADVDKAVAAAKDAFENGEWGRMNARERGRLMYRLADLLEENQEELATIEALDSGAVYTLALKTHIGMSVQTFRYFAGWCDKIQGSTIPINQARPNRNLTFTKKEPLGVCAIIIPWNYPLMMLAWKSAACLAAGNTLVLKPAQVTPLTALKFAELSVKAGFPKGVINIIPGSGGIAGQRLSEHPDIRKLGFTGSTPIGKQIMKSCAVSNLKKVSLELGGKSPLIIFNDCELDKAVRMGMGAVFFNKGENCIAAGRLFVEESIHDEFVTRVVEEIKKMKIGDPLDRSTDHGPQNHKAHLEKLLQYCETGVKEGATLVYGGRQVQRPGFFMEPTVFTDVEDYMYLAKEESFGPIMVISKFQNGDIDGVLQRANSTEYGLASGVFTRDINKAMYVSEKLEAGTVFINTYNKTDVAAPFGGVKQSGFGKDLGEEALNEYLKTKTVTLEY
inactive: [1] 0.033 | [2] 0.034 | [3] 0.024 | [4] -0.038 | [5] 0.006 | [6] 0.029 | [7] -0.022 | [8] -0.028 | [9] -0.006 | [10] 0.016

ABHD16A (UniProt O95870)
inactive: [1] -0.01 | [2] 0.004 | [3] 0.029 | [4] 0.018 | [5] 0.027 | [6] -0.022 | [7] 0.03 | [8] -0.031 | [9] -0.077 | [10] -0.011

AIF1L (UniProt Q9BQI0)
Chain of UniProt Q9BQI0 (Q9BQI0 whole entry, looked up): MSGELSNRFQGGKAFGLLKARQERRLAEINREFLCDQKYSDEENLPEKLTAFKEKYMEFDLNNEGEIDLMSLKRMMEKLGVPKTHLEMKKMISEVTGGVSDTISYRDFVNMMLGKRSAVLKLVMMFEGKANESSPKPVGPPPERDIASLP
inactive: [1] 0.169 | [2] 0.032 | [3] 0.029 | [4] -0.003 | [5] -0.105 | [6] -0.012 | [7] 0.159 | [8] -0.014 | [9] -0.005 | [10] -0.013

ACAT1 (UniProt P24752)
inactive: [1] 0.002 | [2] 0.005 | [3] 0.003 | [4] 0.002 | [5] -0.002 | [6] 0.001 | [7] 0.034 | [8] -0.013 | [9] -0.007 | [10] 0.015

ABI1 isoform 9 (UniProt Q8IZP0)
inactive: [1] 0.034 | [2] 0.023 | [3] -0.031 | [4] -0.005 | [5] 0.031 | [6] -0.02 | [7] -0.008 | [8] 0.024 | [9] -0.012 | [10] 0.003

ASNS (UniProt P08243)
inactive: [1] 0.012 | [2] 0.015 | [3] -0.014 | [4] 0.012 | [5] 0.052 | [6] -0.017 | [7] 0.04 | [8] 0.016 | [9] 0.014 | [10] 0.047

AKT2 (UniProt P31751)
inactive: [1] -0.016 | [2] 0.006 | [3] 0.026 | [4] 0.006 | [5] -0.006 | [6] 0.011 | [7] 0.007 | [8] 0.005 | [9] -0.004 | [10] -0.044

AP3D1 isoform 5 (UniProt O14617)
inactive: [1] 0.033 | [2] -0.012 | [3] 0.028 | [4] -0.012 | [5] -0.007 | [6] -0.014 | [7] -0.024 | [8] 0.011 | [9] 0.01 | [10] 0.006

ADAMTS5 (UniProt Q9UNA0)
Chain of UniProt Q9UNA0 (Q9UNA0 whole entry, looked up): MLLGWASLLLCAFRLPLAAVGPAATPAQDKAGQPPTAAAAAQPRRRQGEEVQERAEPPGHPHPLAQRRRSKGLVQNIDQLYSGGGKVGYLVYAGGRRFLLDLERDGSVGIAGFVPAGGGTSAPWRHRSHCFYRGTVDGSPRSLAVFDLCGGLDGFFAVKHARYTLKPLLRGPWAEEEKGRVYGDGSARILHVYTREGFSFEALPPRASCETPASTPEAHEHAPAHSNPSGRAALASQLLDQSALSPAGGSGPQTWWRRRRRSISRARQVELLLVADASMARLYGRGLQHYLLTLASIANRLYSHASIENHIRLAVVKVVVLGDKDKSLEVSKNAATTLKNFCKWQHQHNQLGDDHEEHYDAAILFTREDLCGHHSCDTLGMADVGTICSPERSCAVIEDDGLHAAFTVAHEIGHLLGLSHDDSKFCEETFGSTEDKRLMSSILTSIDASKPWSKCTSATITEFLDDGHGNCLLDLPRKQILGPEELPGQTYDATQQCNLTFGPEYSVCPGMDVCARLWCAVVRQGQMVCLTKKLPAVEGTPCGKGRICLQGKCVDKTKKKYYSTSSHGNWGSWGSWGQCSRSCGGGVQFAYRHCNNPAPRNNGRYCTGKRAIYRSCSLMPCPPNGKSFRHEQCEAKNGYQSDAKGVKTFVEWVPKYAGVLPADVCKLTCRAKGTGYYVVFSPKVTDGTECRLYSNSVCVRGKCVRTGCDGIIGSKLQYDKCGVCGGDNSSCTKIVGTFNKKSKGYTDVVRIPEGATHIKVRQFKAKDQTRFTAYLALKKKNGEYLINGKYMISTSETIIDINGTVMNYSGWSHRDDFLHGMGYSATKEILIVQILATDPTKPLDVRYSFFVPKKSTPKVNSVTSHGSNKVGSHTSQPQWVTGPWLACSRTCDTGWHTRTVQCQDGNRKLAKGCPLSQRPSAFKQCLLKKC
inactive: [1] 0.032 | [2] -0.057 | [3] -0.016 | [4] -0.186 | [5] -0.011 | [6] 0.008 | [7] -0.067 | [8] 0.093 | [9] -0.031 | [10] -0.076

ALKBH4 (UniProt Q9NXW9)
inactive: [1] 0.076 | [2] 0.056 | [3] 0.032 | [4] 0.003 | [5] -0.031 | [6] 0.031 | [7] -0.036 | [8] 0.004 | [9] -0.006 | [10] 0.002

ARL8A (UniProt Q96BM9)
Chain of UniProt Q96BM9 (Q96BM9 whole entry, looked up): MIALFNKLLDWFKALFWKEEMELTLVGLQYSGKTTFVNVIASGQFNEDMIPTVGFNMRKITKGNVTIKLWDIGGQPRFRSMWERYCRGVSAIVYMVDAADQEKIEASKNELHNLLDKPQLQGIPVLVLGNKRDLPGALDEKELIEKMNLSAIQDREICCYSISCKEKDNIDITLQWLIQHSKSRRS
inactive: [1] -0.141 | [2] 0.119 | [3] -0.101 | [4] -0.102 | [5] 0.11 | [6] 0.135 | [7] -0.049 | [8] -0.143 | [9] -0.022 | [10] 0

ABCF2 isoform 2 (UniProt Q9UG63)
inactive: [1] -0.012 | [2] 0.013 | [3] 0.059 | [4] 0.003 | [5] 0.01 | [6] 0.007 | [7] -0.008 | [8] -0.013 | [9] 0.021 | [10] 0.012

ANLN (UniProt Q9NQW6)
Chain of UniProt Q9NQW6 (Q9NQW6 whole entry, looked up): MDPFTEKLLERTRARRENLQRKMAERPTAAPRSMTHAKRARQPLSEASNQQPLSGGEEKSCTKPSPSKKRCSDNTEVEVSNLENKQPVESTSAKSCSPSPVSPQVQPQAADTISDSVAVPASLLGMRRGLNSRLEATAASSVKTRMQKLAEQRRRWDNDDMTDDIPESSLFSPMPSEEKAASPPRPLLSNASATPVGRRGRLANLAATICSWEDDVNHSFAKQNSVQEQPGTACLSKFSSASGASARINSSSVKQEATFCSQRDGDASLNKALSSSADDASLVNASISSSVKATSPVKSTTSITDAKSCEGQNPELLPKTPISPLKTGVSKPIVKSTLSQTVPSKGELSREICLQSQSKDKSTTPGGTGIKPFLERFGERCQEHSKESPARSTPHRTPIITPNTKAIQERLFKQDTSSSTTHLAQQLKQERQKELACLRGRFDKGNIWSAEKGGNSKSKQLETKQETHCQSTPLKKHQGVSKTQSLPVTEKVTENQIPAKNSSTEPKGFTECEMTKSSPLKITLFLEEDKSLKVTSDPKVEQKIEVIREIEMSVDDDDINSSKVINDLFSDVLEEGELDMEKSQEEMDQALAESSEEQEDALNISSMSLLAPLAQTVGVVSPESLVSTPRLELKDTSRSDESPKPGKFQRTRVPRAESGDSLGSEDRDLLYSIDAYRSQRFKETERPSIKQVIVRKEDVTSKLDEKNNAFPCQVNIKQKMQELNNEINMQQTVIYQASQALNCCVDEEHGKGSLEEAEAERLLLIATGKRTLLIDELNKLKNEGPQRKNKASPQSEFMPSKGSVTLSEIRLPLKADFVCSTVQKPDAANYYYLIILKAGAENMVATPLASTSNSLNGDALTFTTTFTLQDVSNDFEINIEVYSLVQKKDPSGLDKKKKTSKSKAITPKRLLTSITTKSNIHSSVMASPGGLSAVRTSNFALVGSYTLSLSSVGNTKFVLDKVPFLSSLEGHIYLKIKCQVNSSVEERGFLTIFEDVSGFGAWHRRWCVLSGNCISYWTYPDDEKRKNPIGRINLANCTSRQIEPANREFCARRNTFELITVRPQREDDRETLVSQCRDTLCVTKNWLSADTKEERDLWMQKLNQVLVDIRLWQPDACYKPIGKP
inactive: [1] 0.025 | [2] -0.027 | [3] 0.02 | [4] -0.001 | [5] -0.014 | [6] 0.02 | [7] -0.01 | [8] 0.026 | [9] 0.029 | [10] -0.04

AFF4 (UniProt Q9UHB7)
inactive: [1] 0.172 | [2] -0.009 | [3] -0.049 | [4] 0.033 | [5] -0.008 | [6] -0.028 | [7] -0.047 | [8] 0.009 | [9] 0.002 | [10] 0.024

ALG8 (UniProt Q9BVK2)
Chain of UniProt Q9BVK2 (Q9BVK2 whole entry, looked up): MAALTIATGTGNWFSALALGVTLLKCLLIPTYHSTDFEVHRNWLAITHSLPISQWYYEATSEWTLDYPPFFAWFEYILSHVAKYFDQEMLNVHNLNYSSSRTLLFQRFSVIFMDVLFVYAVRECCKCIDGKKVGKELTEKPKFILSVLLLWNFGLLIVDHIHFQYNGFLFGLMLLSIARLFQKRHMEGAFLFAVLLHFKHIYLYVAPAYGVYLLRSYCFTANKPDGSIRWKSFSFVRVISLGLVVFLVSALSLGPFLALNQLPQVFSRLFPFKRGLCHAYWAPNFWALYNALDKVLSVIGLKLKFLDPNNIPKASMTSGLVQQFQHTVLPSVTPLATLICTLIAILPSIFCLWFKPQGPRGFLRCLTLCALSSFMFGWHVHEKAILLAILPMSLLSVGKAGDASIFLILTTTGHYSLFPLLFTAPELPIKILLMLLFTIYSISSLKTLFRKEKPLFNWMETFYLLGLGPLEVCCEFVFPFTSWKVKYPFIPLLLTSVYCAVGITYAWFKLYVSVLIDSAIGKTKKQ
inactive: [1] 0.017 | [2] -0.013 | [3] 0.013 | [4] 0.036 | [5] -0.028 | [6] -0.005 | [7] 0.054 | [8] 0.027 | [9] -0.011 | [10] -0.003

AIFM2 (UniProt Q9BRQ8)
active: [4] 0.643
inactive: [1] -0.016 | [2] -0.075 | [3] 0.028 | [5] 0.275 | [6] -0.033 | [7] -0.161 | [8] -0.04 | [9] -0.051 | [10] 0.024

ANP32E isoform 3 (UniProt Q9BTT0)
inactive: [1] -0.065

ABL2 (UniProt P42684)
active: [1] 0.586
inactive: [2] 0.078 | [3] 0.005 | [4] 0.002 | [5] 0.002 | [6] -0.057 | [7] -0.112 | [8] 0.154 | [9] 0.093 | [10] -0.046

ARHGEF1 (UniProt M0QZR4)
inactive: [1] -0.009 | [2] -0.001 | [3] 0.009 | [4] -0.008 | [5] 0.019 | [6] -0.015 | [7] 0.007 | [8] 0.002 | [9] 0.015 | [10] 0.005

ABHD12 isoform 2 (UniProt Q8N2K0)
inactive: [1] -0.039 | [2] -0.03 | [3] 0.043 | [4] -0.014 | [5] 0.05 | [6] 0.052 | [7] 0.021 | [8] 0.022 | [9] -0.05 | [10] 0.033

ANXA2 (UniProt H0YL33)
inactive: [1] 0.235 | [2] -0.167 | [3] -0.076 | [4] 0.129 | [5] -0.353 | [6] 0.033 | [7] 0.025 | [8] -0.211 | [9] 0.005 | [10] -0.144

From the supplement of paper PMC10849652
